For eight compounds, Potency, outcome and max response results are on record in PubChem BioAssay (NCATS).

A short description of assay [1]: Cell Viability - HepG2 (AID 433; calls by dose curve;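 also: potency is read from the fitted curve at half-maximal effect; potency for ATP loss meaning cytotoxicity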). Particulars: qHTS. In outline: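 Read-out is luciferase-based quantitation of cellular ATP as a measure of viable HepG2 cells after 40 h treatment at 37 °C. Signal decrease is scaled between DMSO-only and 100 uM tamoxifen controls, with AC50 fitted by the Hill equation.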
A general note: In qHTS, concentration-response curves come from the screen itself.

Assay [2] can be described thus: Cellular Toxicity (caspase-3) SHSY5Y (AID 657). Particulars: SH-SY5Y caspase-3 activation; series mostly up to 91.7 µM. In outline: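 qHTS, SH-SY5Y, 1500 cells/well, 5 h pre-incubation 37 °C; compound 16 h 37 °C; Caspase-Glo 3/7 1 h RT; luminescence. Norm.: DMSO = 0, 10 uM staurosporine = 100%. Hill fit → AC50.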
Assay [3] is described as follows: Cellular Toxicity (caspase-3) SK-N-SH (AID 661). Particulars: SK-N-SH caspase-3 activation, qHTS, DMSO as zero, staurosporine as full; series mostly up to 91.7 µM. In outline:
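Luminescent Caspase-Glo 3/7 read-out after 16 hr compound exposure of SK-N-SH neuroblastoma cells at 37 °C. Signal increase normalized to DMSO (basal) and 10 uM staurosporine (100%); AC50 from Hill equation fits of qHTS concentration-response data.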

Assay [4] in a line: MultiTox-Fluor Cytotoxicity Assay - LYMP1-003 - Dead Cells (AID 961). Also: nearly all actives have a fitted effect of over 70% in size. Also: potency is read from the fitted curve at half-maximal effect. Particulars: LYMP1-003 lymphoblastoid cells, dead-cell protease fluorescence; series mostly up to 92.2 µM. Put shortly:
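LYMP1-003 human lymphoblastoid cells (2500/well) exposed to compound 16 h at 37 C in complete medium; dead-cell protease read with bis-AAF-R110 fluorescence (Ex/Em 485/520) after 60 min at room temperature. Normalized to DMSO and 15 uM tetraoctylammonium bromide; AC50 from Hill fit.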

Assay [5] is described as follows: Cell Viability - LYMP2-017 (AID 972).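 Also: cells exposed to compound for 24 hours at 37 °C; nearly all actives have a fitted effect of over 55% in size.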 Also: potency is read from the fitted curve at half-maximal effect. To be noted: LYMP2-017 lymphoblastoid cell viability; series mostly up to 92.2 µM. Put shortly:
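Luminescent ATP read-out (CellTiter-Glo, 30 min RT) reports viable cell number. Cells: human lymphoblastoid line, 2500 per well, 5 hr preincubation, 24 hr compound exposure at 37 C. AC50 is derived from qHTS concentration-response data using the standard Hill model.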

The nature of assay [6]: Cell Viability - LYMP2-021 (AID 974).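 Also: compound exposure lasts 24 hours at 37 °C; nearly all actives have a fitted effect of over 55% in size.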 Also: potency is read from the fitted curve at half-maximal effect. Particulars: LYMP2-021 lymphoblastoid cells viability; series mostly up to 92.2 µM. Put shortly:
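ATP luminescence (CellTiter-Glo, 30 min RT) after 24 h compound exposure at 37 C; 2500 human lymphoblastoid cells/well, 5 h settle beforehand. Cytotoxicity = concentration-dependent ATP drop, AC50 by Hill fit.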

Assay [7] is described as follows: Cell Viability - LYMP2-007 (AID 979).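 Also: cells exposed to compound for 24 h before reading; nearly all actives have a fitted effect of over 60% in size.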 Also: potency is read from the fitted curve at half-maximal effect. To be noted: LYMP2-007 lymphoblastoid cell viability; series mostly up to 92.2 µM. In outline:
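qHTS cytotoxicity: 2500 cells/well, 5 hr 37 C settle, compound 24 hr 37 C, CellTiter-Glo 30 min RT, luminescence. Decrease in ATP = toxicity. AC50 by standard Hill equation; tetraoctylammonium bromide positive control.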

Assay [8] is described as follows: Cell Viability - LYMP2-012 (AID 982).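 Also: cellular ATP by luciferase luminescence where a drop means cytotoxicity; cells exposed to compound for one day before reading; nearly all actives have a fitted effect of over 55% in size.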 Also: potency is read from the fitted curve at half-maximal effect. To be noted: LYMP2-012 lymphoblastoid cell viability qHTS; series mostly up to 92.2 µM.
Assay [9] is described as follows: Cell Viability - LYMP2-020 (AID 986). Also: nearly all actives have a fitted effect of over 55% in size. Also: potency is read from the fitted curve at half-maximal effect. To be noted: series mostly up to 92.2 µM. Put shortly:
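qHTS, 2500 cells/well; 5 hr then 24 hr compound exposure, 37 C; CellTiter-Glo luminescence after 30 min RT; ATP decrease taken as cytotoxicity; AC50 via Hill equation; tetraoctylammonium bromide positive control.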

Assay [10] is described as follows: Cell Viability - LYMP1-002 - Assay at 24 hr (AID 993). Also: potency is read from the fitted curve at half-maximal effect. Particulars: LYMP1-002 lymphoblastoid cells viability; series mostly up to 92.2 µM. Put shortly: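 CellTiter-Glo luminescence (intracellular ATP) after 24 h compound exposure, 37 C, in LYMP1-002 human lymphoblastoid cells; decreased ATP taken as cytotoxicity. AC50 from standard Hill fit of concentration-response curves.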

Assay [11] can be described thus: Cell Viability - LYMP1-002 - Assay at 40 hr (AID 994). Also: nearly all actives have a fitted effect of over 60% in size. Also: potency is read from the fitted curve at half-maximal effect. To be noted: LYMP1-002 lymphoblastoid cell viability; series mostly up to 92.2 µM. In outline: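 qHTS cytotoxicity; 2500 cells/well, 5 hr 37 C settle, compound 40 hr 37 C. CellTiter-Glo, 30 min RT, luminescence (ATP). Concentration-response, Hill fit → AC50. Pos. ctrl tetraoctylammonium bromide.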
The target in assay [12] is Voltage-gated inwardly rectifying potassium channel KCNH2 (Homo sapiens) (UniProt Q12809). Briefly: qHTS Assay for Small Molecule Inhibitors of the Human hERG Channel Activity (AID 588834).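 Also: lower thallium flux fluorescence means stronger hERG block; nearly all actives have a fitted effect of over 50% in size.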 Also: potency is read from the fitted curve at half-maximal effect. Particulars: U2OS BacMam hERG, FluxOR thallium flux fluorescence; series mostly up to 92.2 µM. Put shortly: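 Step 1: BacMam hERG transduction of U2OS, 4 hrs RT. Step 2: overnight 37 °C, plate 2000 cells/well, 4 hr. Step 3: FluxOR load, compound 10 min, stimulate, read fluorescence.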
Voltage-gated inwardly rectifying potassium channel KCNH2 (Homo sapiens), sequence (Q12809 whole entry, looked up): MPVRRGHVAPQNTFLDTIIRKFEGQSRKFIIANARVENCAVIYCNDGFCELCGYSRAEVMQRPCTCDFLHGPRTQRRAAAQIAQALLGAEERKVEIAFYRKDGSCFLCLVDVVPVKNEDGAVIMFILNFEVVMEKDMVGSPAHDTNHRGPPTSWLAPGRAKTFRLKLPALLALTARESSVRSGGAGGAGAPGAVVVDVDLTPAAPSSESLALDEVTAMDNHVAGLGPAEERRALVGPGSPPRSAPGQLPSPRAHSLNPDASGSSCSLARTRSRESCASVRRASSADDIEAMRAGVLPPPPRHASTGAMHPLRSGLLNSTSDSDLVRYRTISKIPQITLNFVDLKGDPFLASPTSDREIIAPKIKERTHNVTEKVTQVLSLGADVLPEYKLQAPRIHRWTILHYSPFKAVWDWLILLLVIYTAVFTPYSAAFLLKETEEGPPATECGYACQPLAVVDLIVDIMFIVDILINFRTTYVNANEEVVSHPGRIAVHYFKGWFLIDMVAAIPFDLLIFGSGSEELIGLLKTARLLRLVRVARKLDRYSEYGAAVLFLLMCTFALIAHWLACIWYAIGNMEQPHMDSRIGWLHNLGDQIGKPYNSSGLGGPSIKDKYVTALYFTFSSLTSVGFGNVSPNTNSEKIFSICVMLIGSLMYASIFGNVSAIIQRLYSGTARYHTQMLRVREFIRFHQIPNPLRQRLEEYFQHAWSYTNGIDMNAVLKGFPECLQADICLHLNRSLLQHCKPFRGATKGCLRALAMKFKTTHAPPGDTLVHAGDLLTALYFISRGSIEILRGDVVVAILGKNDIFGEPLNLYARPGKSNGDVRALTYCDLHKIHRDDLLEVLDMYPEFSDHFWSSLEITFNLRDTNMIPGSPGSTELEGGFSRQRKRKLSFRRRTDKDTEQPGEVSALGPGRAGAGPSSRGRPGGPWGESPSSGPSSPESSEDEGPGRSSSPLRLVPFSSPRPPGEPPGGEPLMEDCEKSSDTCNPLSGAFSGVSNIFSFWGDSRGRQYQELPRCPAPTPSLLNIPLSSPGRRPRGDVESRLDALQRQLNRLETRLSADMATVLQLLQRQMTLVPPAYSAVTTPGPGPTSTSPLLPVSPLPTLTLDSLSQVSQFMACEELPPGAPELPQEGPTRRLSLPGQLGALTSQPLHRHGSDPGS

The target in assay [13] is Peroxisome proliferator-activated receptor alpha (Homo sapiens) (UniProt Q07869). Briefly: qHTS assay for small molecule agonists of the peroxisome proliferator-activated receptor alpha (PPARalpha) signaling pathway (AID 651778). Also: % of control where 0% means no effect. To be noted: PathHunter PPARalpha complementation, chemiluminescence, 6 h; max response: hits give high values. Put shortly:
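Cells plated at 2,000/well and held overnight at 37 C, 5% CO2, then compound added by pin tool for 6 hr; after PathHunter detection reagent and 60 min at room temperature, chemiluminescence from enzyme complementation was read.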

Assay [14] in a line: qHTS assay for small molecule antagonists of the retinoid-related orphan receptor gamma (ROR-gamma) signaling pathway - cell viability counter screen (AID 720652; active = well fitted curve in the direction sought with a large enough effect in the repeat runs; an effect the other way counts as inactive or inconclusive;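 also: compound exposure lasted 16 hr before ATP read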; also: potency is read from the fitted curve at half-maximal effect). Particulars: RORgamma reporter cell line viability counter screen; series mostly up to 92.2 µM. Put shortly:
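CHO RORE-LUC/TET-ROR line, 1,000 cells/well, 37 C 5% CO2 5 hr; cpd or DMSO + doxycycline induction, 16 hr. CellTiter-Glo, 30 min RT, luminescence = ATP content.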

A short description of assay [15]: Cell Viability - Hek293 (AID 427;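 active = compounds whose dose-response curve shows a full or clear partial loss of cell viability, called from curve shape rather than a numeric limit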;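 also: potency is read from the fitted curve at half-maximal effect; cells exposed to compound for 40 hours at 37 °C before reading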). To be noted: qHTS. Put shortly: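 HEK293 cells in complete medium were exposed to compound for 40 hr at 37 °C, then cellular ATP was read by CellTiter-Glo luminescence. Data were normalized to DMSO (basal) and 100 uM tamoxifen (100% inhibition), and AC50 came from Hill fits.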
Assay [16] in a line: Cell Viability - LYMP2-009 (AID 968). Also: nearly all actives have a fitted effect of over 55% in size. Also: potency is read from the fitted curve at half-maximal effect. Particulars: LYMP2-009 lymphoblastoid cell viability; series mostly up to 92.2 µM.
Assay [17] can be described thus: Cell Viability - LYMP2-025 (AID 976). Also: potency is read from the fitted curve at half-maximal effect. To be noted: LYMP2-025 lymphoblastoid cell viability; series mostly up to 92.2 µM. Put shortly: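 CellTiter-Glo luminescence (cellular ATP) after 24 h compound exposure at 37 C; LYMP2-025 human lymphoblastoid cells, 2500/well, complete medium. Tetraoctylammonium bromide positive control. AC50 by Hill equation fit of qHTS concentration-response.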

Assay [18] in a line: qHTS assay for small molecule disruptors of the mitochondrial membrane potential - 5 hr assay (AID 651755; calls by dose curve; also: nearly all actives have a fitted effect of over 40% in size; also: potency is read from the fitted curve at half-maximal effect). To be noted: JC-1-type ratio dye; series mostly up to 92.2 µM. Put shortly:
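Seed HepG2 overnight, add compound, incubate 5 hr at 37C and 5% CO2, stain 30 min with Mito-MPS, then measure monomer (490/535 nm) and aggregate (540/590 nm) fluorescence.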

A short description of assay [19]: qHTS assay for small molecule agonists of the antioxidant response element (ARE) signaling pathway measured by Nrf2-dependant transcriptional activity - cell viability counter screen (AID 720653; active = well fitted curve in the direction sought with a large enough effect in the repeat runs; an effect the other way counts as inactive or inconclusive; also: potency is read from the fitted curve at half-maximal effect; as to max response: % is scaled to controls: 0 for no effect and ±100 for the full control effect). Particulars: ARE-bla HepG2 viability, CellTiter-Glo ATP luminescence, 16 h; max response: hits give low values. Put shortly: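 ARE-bla HepG2 cells (2,000/well) rested 5 hrs at 37C/5% CO2, then exposed to compounds in DMSO for 16 hrs. Viability was read in the same wells as intracellular ATP by luminescence, 30 min at room temperature after reagent addition.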

A short description of assay [20]: Cellular Toxicity (caspase-3) NIH 3T3 (AID 666).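 Also: 0% = DMSO basal and 100% = 100 µM tamoxifen stimulation.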 Particulars: NIH 3T3 caspase-3 activation, apoptosis/toxicity, 0% DMSO, 100% is 100 µM tamoxifen; series mostly up to 92.2 µM. Put shortly:
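NIH 3T3, 1000 cells/well, 5 hr settle then 16 hr compound at 37°C; Caspase-Glo 3/7, 20 min RT, luminescence. DMSO = basal, 100 uM tamoxifen = 100%. Hill-equation AC50, qHTS.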

Unmarked numbers belong to inactive results. Records with an inconclusive call do not appear. Calls of active or inactive are those of the source. Unless noted, calls follow the shape of the dose curve; as a rule, active = well fitted curve in the direction sought with a large enough effect; inconclusive = small, poorly fitted or top-dose-only effect, or another doubt; inactive = no such curve, though single readings can be large; an effect the other way counts as inactive or inconclusive. Bounds are passed on as bounds.

Peroxisome proliferator-activated receptor alpha (Homo sapiens), sequence (Q07869 whole entry, looked up): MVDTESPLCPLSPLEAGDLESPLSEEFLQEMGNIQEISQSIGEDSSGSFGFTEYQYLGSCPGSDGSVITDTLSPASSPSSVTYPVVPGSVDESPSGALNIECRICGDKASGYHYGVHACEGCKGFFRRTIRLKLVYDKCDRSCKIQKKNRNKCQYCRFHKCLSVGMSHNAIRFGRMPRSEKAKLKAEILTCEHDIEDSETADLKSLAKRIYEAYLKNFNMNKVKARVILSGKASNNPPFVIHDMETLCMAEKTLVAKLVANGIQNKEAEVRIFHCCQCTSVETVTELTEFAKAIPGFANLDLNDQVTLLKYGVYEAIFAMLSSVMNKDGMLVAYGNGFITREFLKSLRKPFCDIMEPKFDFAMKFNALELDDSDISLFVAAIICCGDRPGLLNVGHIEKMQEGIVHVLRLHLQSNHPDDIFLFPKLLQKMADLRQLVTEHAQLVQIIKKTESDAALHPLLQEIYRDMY

As for `CC(C)CC(C)Nc1ccc(Nc2ccccc2)cc1` (stereo unspecified), the Potency is greater than 92 µM in [1]; 50.1 µM (active) in assay [4]; 50.1 µM (active) in [5]; 50.1 µM (active) in [6]; 39.8 µM (active) in [7]; 39.8 µM (active) in assay [8]. Moreover, the Potency in [9] is 39.8 µM (active); in assay [10] it was 39.8 µM (active); in assay [11] it was 31.6 µM (active); in assay [12], 20 µM (active); in assay [14], 59.6 µM (active). In assay [2], the Potency entry is “inactive”. Moreover, the outcome in assay [3] was inactive. For the same compound, in [13], the max response is -7.88%.

Consider `[CH3][Hg][Cl]`, for which the Potency in [15] is 33.3 µM (active); in assay [1], 31.7 µM (active); in [16] it was 5.01 µM (active); in assay [5], 3.16 µM (active); in assay [6], 3.16 µM (active); in [17], 7.94 µM (active). For the same compound, the Potency is 3.98 µM (active) in assay [7]; 3.16 µM (active) in [8]; 2.51 µM (active) in assay [9]; 39.8 µM (active) in assay [10]; 25.1 µM (active) in assay [12]; 66.8 µM (active) in assay [18]. Further, the Potency in assay [14] is 10.6 µM (active); in assay [19], 25.1 µM (active). For the same compound, in [3], the compound was classed as inactive. The max response in [13] is -12.7%.

With `O=[N+]([O-])c1ccccc1Cl`, the Potency in [15] and in [1] was greater than 92 µM in each case.

Regarding `ClC1=C(Cl)C2(Cl)C3C(Cl)C(Cl)CC3C1(Cl)C2(Cl)Cl` (stereo unspecified), the Potency in assay [15] is 72.7 µM (active); in [1], greater than 92 µM; in [4] it was 50.1 µM (active); in assay [12], 35.5 µM (active); in [14], 66.8 µM (active). Moreover, in assay [20], the compound was classed as inactive. Also, the Potency entry in assay [16], in assay [6], in [17], in assay [8], in assay [10] and in assay [18] was “inactive” each time. For the same compound, the max response in [19] was -13.1%.

Take `Cc1ccc(O)cc1C`: the Potency in assay [15] and in [1] was greater than 92 µM throughout. Also, the max response in [19] was -2.94%.

For `C#CCO`, the Potency in [15] and in assay [1] was greater than 92 µM throughout. Moreover, the Potency entry in [2], in [4], in assay [16], in assay [5], in assay [6] and in assay [17] was “inactive” throughout. Further, the Potency entry in assay [7], in assay [8], in assay [9], in assay [10], in [11] and in assay [12] was “inactive” each time. For the same compound, the Potency entry in assay [14] was “inactive”. Moreover, the call in assay [3] and in assay [20] was inactive. The max response in [19] was -2.39%.

Consider `OC(c1ccc(Cl)cc1)(c1ccc(Cl)cc1)C(Cl)(Cl)Cl`, for which the Potency is greater than 92 µM in assay [15] and 39.8 µM (active) in assay [12]. The Potency result in assay [2], in assay [4], in [16], in assay [5], in assay [6] and in assay [17] was “inactive” throughout. The Potency entry in [7], in assay [8], in assay [9], in assay [10], in [11] and in assay [18] was “inactive” in each case. Also, the call in [20] was inactive. Besides, the max response in [13] was -0.474%; in assay [19] it was -1.65%.

On to `[Cd+2].[Cl-].[Cl-]`, for which the Potency was 51.2 µM (active) in assay [15], 39.8 µM (active) in assay [7] and 21.1 µM (active) in [14]. The Potency result in [2] and in [18] was “inactive” in each case. Also, the compound was called inactive in [3] and in assay [20]. In addition, the max response in assay [13] is -8.85%.
